Here are results for 17 compounds from PubChem BioAssay AID1845226 (National Center for Advancing Translational Sciences (NCATS), 2023).

Records with an inconclusive call do not appear. Entries that show only a call come without a potency. Activity calls are given as the source filed them. The call rests on the fitted dose curve; in most records, active means well fitted inhibition curve with a large enough effect; inconclusive means small, poorly fitted or top-dose-only effect; inactive means no such curve, though single readings can be large or run the other way.
Potency means the concentration at half of the fitted maximal effect.

This assay in a line: Confirmatory fluorescence-based thiol-reactive (MSTI) qHTS assay for identification of artifact compounds. Conditions: MSTI thiol-reactivity probe, 1 h; series mostly up to 39.2 µM. In a few lines:
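Compounds (qHTS) incubated 1 h at room temperature, light-protected, with 4 uM MSTI in 1X PBS pH 7.4, 2% DMSO. Fluorescence at 525/598 nm normalized to Acetyl-MSTI and MSTI, fitted to Hill equation.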
Turning to `O=C(O)c1ccccc1[N+](=O)[O-]`, the Potency entry was “inactive”.
Consider `CCOc1ccc(NC(=O)c2cnc(Nc3ccccc3OC)c3ccccc23)cc1`, for which the Potency result is “inactive”.
Consider `Clc1ccccc1Cn1c(-c2cccs2)nc2ccccc21`, for which the Potency result is “inactive”.
With `CCOc1ccc(NC(=O)CSc2nnc3scc(-c4ccccc4)n23)cc1`, the Potency entry was “inactive”.
Take `CCCS(=O)(=O)N1CCCC(C(=O)NCCCOC)C1` (configuration not stated): the Potency entry is “inactive”.
For `CCOC(=O)c1c(NC(=O)c2ccc(S(=O)(=O)N(CC)CC)cc2)sc2c1CCCCC2`, the Potency entry is “inactive”.
As for `COc1ccc(C(=O)O)cc1Nc1nc2ccc(C)cc2n2cnnc12`, the Potency entry is “inactive”.
Next, `COc1ccc(C(=O)NCC(=O)OCC(=O)c2cccc3ccccc23)cc1`: “inactive”; `CCOC(=O)c1ccc(N2CCN(c3ccc(F)cc3)CC2)c(NC(=O)Nc2cccc(OC)c2)c1`: “inactive”; `Nc1ccc(F)cc1F`: “inactive”.
In the case of `Cc1ccc(OCCn2c(CCNC(=O)c3c(F)cccc3F)nc3ccccc32)cc1` it was “inactive”; in that of `CC1(C)S[C@@H]2[C@H](NC(=O)C3(N)CCCCC3)C(=O)N2[C@H]1C(=O)O`, “inactive”; in that of `Cc1ccc2cccc(NS(=O)(=O)c3ccccc3[N+](=O)[O-])c2n1`, 4.33 µM (active).
On to `COc1ccc(NC(=O)N2CCc3c(sc4c3CCCC4)C2c2ccccc2OC)cc1` (configuration not stated), for which the Potency result was “inactive”.
Consider `COc1ccc(C2C(C(=O)Nc3ccccc3)=C(C)Nc3c(C(=O)Nc4ccccc4)cnn32)cc1` (configuration not stated), for which the Potency result was “inactive”.
Take `CCc1cccc(NC(=O)CN2CCCN(Cc3cccc(C)c3)S2(=O)=O)c1`: the Potency result was “inactive”.
In the case of `COc1ccccc1N1CCN(S(=O)(=O)c2c(C)nc3sc(C)c(C)n3c2=O)CC1` it was “inactive”.
